Measured values as given in PubChem BioAssay (NCATS).
Inconclusive results are not listed. Values without a mark were called inactive. The source made the active and inactive calls. The call rests on the fitted dose curve; in most records, active means well fitted inhibition curve with a large enough effect; inconclusive means small, poorly fitted or top-dose-only effect; inactive means flat fitted curve, though single readings scatter.

How the values were obtained:
[1] = Drug repurposing screens with cells derived from glioblastoma tumor samples (AID 1345199); settings: GBM patient neurospheres viability, ATP luminescence, 48 h; further: nearly all actives have a fitted effect of over 40% in size
In short: (§1)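 Primary testing used CD133+ neurospheres from four GBM patients, seven concentrations, 48 h exposure and ATP-based viability; confirmation added three slower-growing patient lines.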

[2] = test system: astro; assay: as above; settings: viability, ATP luminescence, 48 h; series mostly up to 45.9 µM
In short: as §1

[3] = at 45.9 µM (top of the series), tumour line B
[4] = at 45.9 µM (top of the series), tumour line D
[5] = at 46 µM (top of the series), tumour line A
[6] = at 46.1 µM (top of the series), tumour line C
[7] = at 20 µM (top of the series), tumour line C
[8] = at 21.2 µM (top of the series), tumour line B
[9] = at 21.2 µM (top of the series), tumour line D
[10] = at 21.3 µM (top of the series), tumour line A
On the % scale 0 is the no-effect control and ±100 the full control effect; potency means the concentration at half of the fitted maximal effect.

O=C1C2CC3CC1CC(O)(C3)C2
activity, negative = cell killing [1, 3]: 0.0639% | activity, negative = cell killing [1, 4]: -11.1% | activity, negative = cell killing [1, 5]: -19.7% | activity, negative = cell killing [1, 6]: -14.8% | Potency [2]: inactive

C[C@@H]1NC(=O)[C@@H](N)CNC(=O)[C@H](C2CCNC(N)=N2)NC(=O)/C(=C/NC(N)=O)NC(=O)[C@H](CNC(=O)C[C@@H](N)CCCN)NC1=O (some centres not stated)
activity, negative = cell killing [1, 7]: 24.6% | activity, negative = cell killing [1, 8]: -11.2% | activity, negative = cell killing [1, 9]: -13.8% | activity, negative = cell killing [1, 3]: -12.9% | activity, negative = cell killing [1, 4]: -1.47% | activity, negative = cell killing [1, 6]: -18.8% | Potency [2]: inactive

CCCC1C(=O)N2C(N(C)C)=Nc3ccc(C)cc3N2C1=O (configuration not stated)
activity, negative = cell killing [1, 7]: -0.417% | activity, negative = cell killing [1, 8]: -20.8% | activity, negative = cell killing [1, 9]: -11.9% | activity, negative = cell killing [1, 10]: -28.1% | Potency [2]: inactive

CC(C)N1CCN(c2ccc(OC[C@H]3CO[C@](Cn4cncn4)(c4ccc(Cl)cc4Cl)O3)cc2)CC1
activity, negative = cell killing [1, 7]: -6.28% | Potency ([1]; tumour line A): 2.51 µM (active) | Potency ([1]; tumour line B): 14.1 µM (active) | Potency ([1]; tumour line D): 10 µM (active) | Potency [2]: inactive

O=C(O)c1cc(O)c2c(c1)[C@H]([C@H]1c3cc(C(=O)O)cc(O)c3C(=O)c3c(O[C@@H]4O[C@H](CO)[C@@H](O)[C@H](O)[C@H]4O)cccc31)c1cccc(O[C@@H]3O[C@H](CO)[C@@H](O)[C@H](O)[C@H]3O)c1C2=O
activity, negative = cell killing [1, 3]: -24.5% | activity, negative = cell killing [1, 4]: -3.04% | activity, negative = cell killing [1, 5]: -24% | activity, negative = cell killing [1, 6]: -0.084% | Potency [2]: inactive

Nc1nc(/C(=C/CC(=O)O)C(=O)N[C@@H]2C(=O)N3C(C(=O)O)=CCS[C@H]23)cs1
activity, negative = cell killing [1, 3]: -0.0909% | activity, negative = cell killing [1, 4]: -11.4% | activity, negative = cell killing [1, 5]: 12.2% | activity, negative = cell killing [1, 6]: 20.6% | Potency [2]: inactive

Cn1cc(NC(=O)c2cc(NC(=O)c3cc(NC=O)cn3C)cn2C)cc1C(=O)NCCC(=N)N
activity, negative = cell killing [1, 3]: -15.1% | activity, negative = cell killing [1, 4]: -11.2% | activity, negative = cell killing [1, 5]: -20.5% | activity, negative = cell killing [1, 6]: -26.2% | Potency [2]: inactive

C=CC[C@@H]1/C=C(\C)C[C@H](C)C[C@H](OC)[C@H]2O[C@@](O)(C(=O)C(=O)N3CCCC[C@H]3C(=O)O[C@H](/C(C)=C/[C@@H]3CC[C@@H](O)[C@H](OC)C3)[C@H](C)[C@@H](O)CC1=O)[C@H](C)C[C@@H]2OC
activity, negative = cell killing [1, 3]: -12.2% | activity, negative = cell killing [1, 4]: -18.8% | activity, negative = cell killing [1, 6]: -16.1% | Potency ([1]; tumour line A): 7.94 µM (active) | Potency [2]: inactive

CCCCCc1ccc(C)cc1O
activity, negative = cell killing [1, 3]: -7.13% | activity, negative = cell killing [1, 4]: 3.04% | activity, negative = cell killing [1, 5]: -24.1% | activity, negative = cell killing [1, 6]: -11.1% | Potency [2]: inactive

CO[C@@]1(NC(=O)C2SC(=C(C(N)=O)C(=O)O)S2)C(=O)N2C(C(=O)O)=C(CSc3nnnn3C)CS[C@@H]21 (some centres not stated)
activity, negative = cell killing [1, 7]: -19.2% | activity, negative = cell killing [1, 8]: -15.8% | activity, negative = cell killing [1, 9]: -10.4% | activity, negative = cell killing [1, 10]: -12.5% | Potency [2]: inactive

O=C1/C(=C\c2cccs2)CCC/C1=C\c1cccs1
activity, negative = cell killing [1, 3]: -19.7% | activity, negative = cell killing [1, 4]: -28.6% | activity, negative = cell killing [1, 6]: -23.9% | Potency ([1]; tumour line A): 25.1 µM (active) | Potency [2]: inactive

CC1C(=O)CC2C3(C)CCC2(C(C)C(=O)O)C(=O)C13 (configuration not stated)
activity, negative = cell killing [1, 3]: -19.4% | activity, negative = cell killing [1, 4]: 8.38% | activity, negative = cell killing [1, 5]: -22.7% | activity, negative = cell killing [1, 6]: -6.43% | Potency [2]: inactive

CC1(C)S[C@@H]2[C@H](N3C(=O)C(c4ccccc4)NC3(C)C)C(=O)N2[C@H]1C(=O)O (some centres not stated)
activity, negative = cell killing [1, 3]: -8.88% | activity, negative = cell killing [1, 4]: -1.4% | activity, negative = cell killing [1, 5]: -5.42% | activity, negative = cell killing [1, 6]: -5.2% | Potency [2]: inactive

CNCC(O)c1ccc(OC(=O)C(C)(C)C)c(OC(=O)C(C)(C)C)c1 (configuration not stated)
activity, negative = cell killing [1, 7]: 5.42% | activity, negative = cell killing [1, 8]: -16.5% | activity, negative = cell killing [1, 9]: -22.8% | activity, negative = cell killing [1, 10]: -18% | Potency [2]: inactive

CCCCCCCCCCCCCCCC(=O)OC[C@H](COP(=O)([O-])OCC[N+](C)(C)C)OC(=O)CCCCCCCCCCCCCCC
activity, negative = cell killing [1, 3]: -12.1% | activity, negative = cell killing [1, 4]: -1.49% | activity, negative = cell killing [1, 5]: -32.2% | activity, negative = cell killing [1, 6]: -17.2% | Potency [2]: inactive

O=C(OCc1ccccc1)c1cccnc1
activity, negative = cell killing [1, 3]: -17.7% | activity, negative = cell killing [1, 4]: -1.76% | activity, negative = cell killing [1, 5]: -18.6% | activity, negative = cell killing [1, 6]: 7.49% | Potency [2]: inactive

CN1C(=O)C[C@@H](C(=O)N[C@@H](Cc2cnc[nH]2)C(=O)N2CCC[C@H]2C(N)=O)NC1=O
activity, negative = cell killing [1, 3]: -7.31% | activity, negative = cell killing [1, 4]: -5.42% | activity, negative = cell killing [1, 5]: -26.4% | activity, negative = cell killing [1, 6]: -16.9% | Potency [2]: inactive

CC(C)CCCC(C)NC(C)C (configuration not stated)
activity, negative = cell killing [1, 3]: -14.7% | activity, negative = cell killing [1, 4]: -20.7% | activity, negative = cell killing [1, 5]: -22.7% | activity, negative = cell killing [1, 6]: -7.93% | Potency [2]: inactive

CC(=O)Nc1c(I)c(C(=O)O)c(I)c(N(C)C(C)=O)c1I
activity, negative = cell killing [1, 3]: 6.39% | activity, negative = cell killing [1, 4]: 5.92% | activity, negative = cell killing [1, 5]: -22.3% | activity, negative = cell killing [1, 6]: 7.24% | Potency [2]: inactive

CCOC(=S)SSC(=S)OCC
activity, negative = cell killing [1, 3]: -12.5% | activity, negative = cell killing [1, 4]: -2.86% | activity, negative = cell killing [1, 5]: -27.4% | activity, negative = cell killing [1, 6]: -5.03% | Potency [2]: inactive

CCCC(=O)Nc1c(I)cc(I)c(CC(CC)C(=O)O)c1I (configuration not stated)
activity, negative = cell killing [1, 3]: -12.8% | activity, negative = cell killing [1, 4]: 14.7% | activity, negative = cell killing [1, 5]: -17.5% | activity, negative = cell killing [1, 6]: -13.2% | Potency [2]: inactive

CC(=O)Nc1ccc(OC(C)=O)cc1
activity, negative = cell killing [1, 3]: -2.78% | activity, negative = cell killing [1, 4]: 2.27% | activity, negative = cell killing [1, 5]: -21% | activity, negative = cell killing [1, 6]: -27.8% | Potency [2]: inactive

COC(=O)[C@@H](N)CS
activity, negative = cell killing [1, 3]: 4.89% | activity, negative = cell killing [1, 4]: -8.33% | activity, negative = cell killing [1, 5]: -26.1% | activity, negative = cell killing [1, 6]: 4.09% | Potency [2]: inactive
